# Reference: PMC7862700, “An all-to-all approach to the identification of sequence-specific readers for epigenetic DNA modifications on cytosine”
# Columns and labels:
# Test in all cases: DAPPL (digital affinity profiling via proximity ligation, sequencing); 10 mM Tris-HCl pH 7.5, 50 mM NaCl, 1 mM DTT, 4% glycerol, room temperature, 30 min; GST-TFs on glutathione beads, 16-mer random dsDNA library, 0.1% formaldehyde crosslink after washing; high values mean tight binding
# FLI1 = biological target: T1, FLI1 (Homo sapiens, UniProt Q01543 1-452); details: protein: recombinant; tags: N-terminal GST; dsDNA, one strand shown
# T1 sequence: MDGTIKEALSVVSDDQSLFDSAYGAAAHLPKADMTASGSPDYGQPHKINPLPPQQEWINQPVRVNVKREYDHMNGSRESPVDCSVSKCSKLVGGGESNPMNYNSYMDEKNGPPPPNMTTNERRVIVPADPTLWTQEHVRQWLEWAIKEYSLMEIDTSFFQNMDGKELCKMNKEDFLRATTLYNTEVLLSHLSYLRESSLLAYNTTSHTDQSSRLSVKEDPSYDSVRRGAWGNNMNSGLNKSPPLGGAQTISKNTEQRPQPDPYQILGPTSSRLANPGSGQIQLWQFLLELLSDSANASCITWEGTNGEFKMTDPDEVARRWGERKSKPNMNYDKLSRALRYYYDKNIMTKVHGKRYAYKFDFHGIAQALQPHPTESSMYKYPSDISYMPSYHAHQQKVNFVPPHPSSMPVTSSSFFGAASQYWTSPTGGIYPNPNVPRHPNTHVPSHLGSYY
# In short: (§1)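 The binding signal reported is, for every hexamer, its read frequency for a factor over its read frequency for the tag-only sample. Reads came from pools of yeast-expressed, GST-fused human transcription factors on glutathione beads, barcoded with DNA and mixed with that sample, which were incubated with 200 nmole of a random double-stranded 16-mer DNA library in Tris/NaCl/DTT/glycerol buffer at room temperature for 30 min. After washing, the pools were crosslinked with 0.1% formaldehyde, proximity-ligated with BsaI/T4 ligase for 1 h at 37 °C, PCR-amplified and sequenced on an Illumina NextSeq500.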
# ELK1 = biological target: T2, ELK1 (Homo sapiens, UniProt P19419 1-428); details: protein: recombinant; tags: N-terminal GST; dsDNA, one strand shown
# T2 sequence: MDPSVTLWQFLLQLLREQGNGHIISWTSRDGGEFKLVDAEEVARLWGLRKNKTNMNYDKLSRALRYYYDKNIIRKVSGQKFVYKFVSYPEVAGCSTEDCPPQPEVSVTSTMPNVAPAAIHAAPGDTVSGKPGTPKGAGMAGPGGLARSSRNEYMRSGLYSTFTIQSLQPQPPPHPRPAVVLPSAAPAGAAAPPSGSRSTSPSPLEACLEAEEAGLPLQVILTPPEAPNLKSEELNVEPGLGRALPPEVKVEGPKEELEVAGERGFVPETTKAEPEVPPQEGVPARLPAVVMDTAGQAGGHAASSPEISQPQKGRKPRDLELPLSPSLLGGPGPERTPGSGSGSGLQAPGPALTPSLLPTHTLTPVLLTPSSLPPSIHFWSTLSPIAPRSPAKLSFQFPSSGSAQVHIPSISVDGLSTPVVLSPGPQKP
# In short: as §1
# GABPA = biological target: T3, GABPA (Homo sapiens, UniProt Q06546 1-454); details: protein: recombinant; tags: N-terminal GST; dsDNA, one strand shown
# T3 sequence: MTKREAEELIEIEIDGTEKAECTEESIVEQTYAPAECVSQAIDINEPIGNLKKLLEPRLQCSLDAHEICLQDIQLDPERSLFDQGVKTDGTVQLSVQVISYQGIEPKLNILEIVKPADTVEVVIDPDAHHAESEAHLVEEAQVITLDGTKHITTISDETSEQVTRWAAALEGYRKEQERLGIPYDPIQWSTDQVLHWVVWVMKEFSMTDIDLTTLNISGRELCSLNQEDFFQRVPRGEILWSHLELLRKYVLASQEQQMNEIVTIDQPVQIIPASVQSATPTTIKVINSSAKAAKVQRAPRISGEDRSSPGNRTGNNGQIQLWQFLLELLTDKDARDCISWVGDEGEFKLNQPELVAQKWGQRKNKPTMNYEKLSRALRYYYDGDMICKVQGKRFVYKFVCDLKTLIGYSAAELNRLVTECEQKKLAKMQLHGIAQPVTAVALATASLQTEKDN
# In short: as §1
# ERG = biological target: T4, ERG (Homo sapiens, UniProt P11308 1-479); details: protein: recombinant; tags: N-terminal GST; dsDNA, one strand shown
# T4 sequence: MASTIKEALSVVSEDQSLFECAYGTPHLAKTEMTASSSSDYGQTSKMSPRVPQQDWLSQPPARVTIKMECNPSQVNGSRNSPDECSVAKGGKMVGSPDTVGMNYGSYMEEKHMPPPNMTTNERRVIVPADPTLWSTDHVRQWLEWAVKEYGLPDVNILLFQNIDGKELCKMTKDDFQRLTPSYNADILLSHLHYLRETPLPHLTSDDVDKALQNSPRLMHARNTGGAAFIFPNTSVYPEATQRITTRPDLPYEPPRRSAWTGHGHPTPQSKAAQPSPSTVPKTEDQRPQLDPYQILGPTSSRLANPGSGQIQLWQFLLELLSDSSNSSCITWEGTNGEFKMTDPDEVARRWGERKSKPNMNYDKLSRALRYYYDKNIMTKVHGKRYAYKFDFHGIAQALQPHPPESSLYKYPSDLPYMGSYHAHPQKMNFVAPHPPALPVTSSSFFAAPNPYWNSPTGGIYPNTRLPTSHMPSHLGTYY
# In short: as §1
# ELF1 = ELF1 (Homo sapiens, UniProt P32519 1-619); details: protein: recombinant; tags: N-terminal GST; dsDNA, one strand shown
# ELF1, sequence (P32519 whole entry): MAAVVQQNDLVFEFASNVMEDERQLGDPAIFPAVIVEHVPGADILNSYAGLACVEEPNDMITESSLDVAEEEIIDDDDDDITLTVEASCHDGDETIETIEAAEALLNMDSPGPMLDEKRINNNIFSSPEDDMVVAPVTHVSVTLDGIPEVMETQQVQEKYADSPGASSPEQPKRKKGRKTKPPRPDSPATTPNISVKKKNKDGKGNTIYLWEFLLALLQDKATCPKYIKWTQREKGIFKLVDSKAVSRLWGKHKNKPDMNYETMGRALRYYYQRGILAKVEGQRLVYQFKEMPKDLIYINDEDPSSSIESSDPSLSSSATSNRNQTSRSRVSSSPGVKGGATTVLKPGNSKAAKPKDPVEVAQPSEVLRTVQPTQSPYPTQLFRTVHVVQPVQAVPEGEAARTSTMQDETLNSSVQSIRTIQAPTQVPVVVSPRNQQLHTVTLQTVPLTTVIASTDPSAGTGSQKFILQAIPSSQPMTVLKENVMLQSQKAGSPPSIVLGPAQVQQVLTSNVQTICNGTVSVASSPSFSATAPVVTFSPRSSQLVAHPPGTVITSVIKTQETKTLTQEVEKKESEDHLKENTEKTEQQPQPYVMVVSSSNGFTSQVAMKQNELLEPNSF
# In short: as §1
# EHF = biological target: T5, EHF (Homo sapiens, UniProt Q9NZC4 1-300); details: protein: recombinant; tags: N-terminal GST; dsDNA, one strand shown
# T5 sequence: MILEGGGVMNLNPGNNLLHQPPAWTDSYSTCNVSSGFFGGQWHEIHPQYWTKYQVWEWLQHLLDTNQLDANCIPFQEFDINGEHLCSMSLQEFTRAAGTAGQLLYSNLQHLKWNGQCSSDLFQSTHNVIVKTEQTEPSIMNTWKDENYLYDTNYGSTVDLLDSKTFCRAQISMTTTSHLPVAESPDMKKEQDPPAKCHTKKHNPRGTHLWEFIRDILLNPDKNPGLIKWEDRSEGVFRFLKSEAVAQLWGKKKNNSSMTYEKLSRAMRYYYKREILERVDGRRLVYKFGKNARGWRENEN
# In short: as §1
# SPI1 = SPI1 (Homo sapiens, UniProt P17947 1-270); details: protein: recombinant; tags: N-terminal GST; dsDNA, one strand shown
# In short: as §1
# SPIB = SPIB (Homo sapiens, UniProt Q01892 1-262); details: protein: recombinant; tags: N-terminal GST; dsDNA, one strand shown
# SPIB, sequence (Q01892 whole entry): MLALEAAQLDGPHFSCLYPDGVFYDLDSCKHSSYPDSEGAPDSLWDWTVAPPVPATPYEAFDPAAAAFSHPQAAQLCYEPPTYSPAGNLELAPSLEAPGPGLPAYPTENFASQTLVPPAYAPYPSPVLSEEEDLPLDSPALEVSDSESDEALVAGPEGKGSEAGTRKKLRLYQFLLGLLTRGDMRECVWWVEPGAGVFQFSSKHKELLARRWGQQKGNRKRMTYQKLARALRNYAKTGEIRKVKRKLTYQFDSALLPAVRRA
# In short: as §1
# ELK3 = biological target: T6, ELK3 (Homo sapiens, UniProt P41970 1-407); details: protein: recombinant; tags: N-terminal GST; dsDNA, one strand shown
# T6 sequence: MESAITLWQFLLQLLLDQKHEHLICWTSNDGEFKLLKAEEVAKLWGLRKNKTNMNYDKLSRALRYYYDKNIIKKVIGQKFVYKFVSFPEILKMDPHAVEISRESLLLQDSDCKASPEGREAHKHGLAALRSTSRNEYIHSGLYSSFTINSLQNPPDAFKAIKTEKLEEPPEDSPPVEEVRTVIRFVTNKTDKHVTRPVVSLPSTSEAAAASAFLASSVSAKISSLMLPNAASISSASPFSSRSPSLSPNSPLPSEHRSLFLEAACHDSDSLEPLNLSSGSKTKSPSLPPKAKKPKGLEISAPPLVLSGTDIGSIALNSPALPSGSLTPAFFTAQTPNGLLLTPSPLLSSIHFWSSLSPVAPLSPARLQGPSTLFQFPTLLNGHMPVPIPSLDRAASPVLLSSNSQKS
# In short: as §1
# FEV = biological target: T7, FEV (Homo sapiens, UniProt Q99581 1-238); details: protein: recombinant; tags: N-terminal GST; dsDNA, one strand shown
# T7 sequence: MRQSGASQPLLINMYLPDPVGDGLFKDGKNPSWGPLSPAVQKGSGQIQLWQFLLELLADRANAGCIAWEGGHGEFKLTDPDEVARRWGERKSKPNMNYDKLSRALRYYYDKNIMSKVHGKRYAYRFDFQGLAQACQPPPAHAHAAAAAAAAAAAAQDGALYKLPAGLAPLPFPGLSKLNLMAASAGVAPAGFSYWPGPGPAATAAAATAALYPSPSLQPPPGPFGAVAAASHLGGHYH
# In short: as §1
# ETV5 = ETV5 (Homo sapiens, UniProt P41161 1-510); details: protein: recombinant; tags: N-terminal GST; dsDNA, one strand shown
# ETV5, sequence (P41161 whole entry): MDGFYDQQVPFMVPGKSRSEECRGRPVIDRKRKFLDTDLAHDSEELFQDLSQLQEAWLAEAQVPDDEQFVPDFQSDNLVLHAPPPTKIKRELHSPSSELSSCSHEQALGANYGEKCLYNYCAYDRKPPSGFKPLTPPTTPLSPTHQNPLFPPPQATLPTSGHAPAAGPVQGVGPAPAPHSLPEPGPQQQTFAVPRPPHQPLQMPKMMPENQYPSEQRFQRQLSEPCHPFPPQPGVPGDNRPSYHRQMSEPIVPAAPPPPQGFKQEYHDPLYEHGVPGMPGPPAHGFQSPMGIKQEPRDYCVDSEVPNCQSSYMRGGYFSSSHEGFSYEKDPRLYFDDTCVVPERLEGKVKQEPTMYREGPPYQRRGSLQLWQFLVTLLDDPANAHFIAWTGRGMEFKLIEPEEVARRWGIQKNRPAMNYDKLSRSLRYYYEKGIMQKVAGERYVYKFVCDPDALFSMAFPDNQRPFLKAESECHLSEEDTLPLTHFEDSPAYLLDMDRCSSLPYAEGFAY
# In short: as §1
# HSF1 = HSF1 (Homo sapiens, UniProt Q00613 1-529); details: protein: recombinant; tags: N-terminal GST; chain copies: 3; dsDNA, one strand shown
# HSF1, sequence (Q00613 whole entry): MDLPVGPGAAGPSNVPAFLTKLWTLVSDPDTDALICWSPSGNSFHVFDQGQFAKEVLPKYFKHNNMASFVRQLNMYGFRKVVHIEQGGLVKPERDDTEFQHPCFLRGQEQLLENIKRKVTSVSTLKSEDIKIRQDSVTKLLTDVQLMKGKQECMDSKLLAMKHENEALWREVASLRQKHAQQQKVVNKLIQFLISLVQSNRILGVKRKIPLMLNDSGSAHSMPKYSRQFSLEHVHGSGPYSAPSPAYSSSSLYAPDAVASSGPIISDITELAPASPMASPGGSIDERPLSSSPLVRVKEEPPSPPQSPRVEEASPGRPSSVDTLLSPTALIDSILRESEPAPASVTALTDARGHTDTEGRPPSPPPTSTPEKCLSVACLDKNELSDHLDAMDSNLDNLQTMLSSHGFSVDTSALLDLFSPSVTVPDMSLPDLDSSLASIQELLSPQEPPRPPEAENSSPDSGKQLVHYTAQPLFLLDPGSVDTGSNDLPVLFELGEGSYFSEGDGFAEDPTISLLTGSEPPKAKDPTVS
# In short: as §1
# SPIC = biological target: T8, SPIC (Homo sapiens, UniProt Q8N5J4 1-248); details: protein: recombinant; tags: N-terminal GST; dsDNA, one strand shown
# T8 sequence: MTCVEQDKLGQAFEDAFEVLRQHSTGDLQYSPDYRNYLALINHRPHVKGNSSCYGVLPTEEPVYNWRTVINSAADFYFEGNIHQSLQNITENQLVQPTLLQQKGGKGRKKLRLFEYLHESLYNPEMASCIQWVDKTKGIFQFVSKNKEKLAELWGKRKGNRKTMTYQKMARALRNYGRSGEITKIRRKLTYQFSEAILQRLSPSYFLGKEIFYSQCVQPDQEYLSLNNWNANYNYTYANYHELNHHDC
# In short: as §1
# ELF4 = ELF4 (Homo sapiens, UniProt Q99607 1-663); details: protein: recombinant; tags: N-terminal GST; dsDNA, one strand shown
# ELF4, sequence (Q99607 whole entry): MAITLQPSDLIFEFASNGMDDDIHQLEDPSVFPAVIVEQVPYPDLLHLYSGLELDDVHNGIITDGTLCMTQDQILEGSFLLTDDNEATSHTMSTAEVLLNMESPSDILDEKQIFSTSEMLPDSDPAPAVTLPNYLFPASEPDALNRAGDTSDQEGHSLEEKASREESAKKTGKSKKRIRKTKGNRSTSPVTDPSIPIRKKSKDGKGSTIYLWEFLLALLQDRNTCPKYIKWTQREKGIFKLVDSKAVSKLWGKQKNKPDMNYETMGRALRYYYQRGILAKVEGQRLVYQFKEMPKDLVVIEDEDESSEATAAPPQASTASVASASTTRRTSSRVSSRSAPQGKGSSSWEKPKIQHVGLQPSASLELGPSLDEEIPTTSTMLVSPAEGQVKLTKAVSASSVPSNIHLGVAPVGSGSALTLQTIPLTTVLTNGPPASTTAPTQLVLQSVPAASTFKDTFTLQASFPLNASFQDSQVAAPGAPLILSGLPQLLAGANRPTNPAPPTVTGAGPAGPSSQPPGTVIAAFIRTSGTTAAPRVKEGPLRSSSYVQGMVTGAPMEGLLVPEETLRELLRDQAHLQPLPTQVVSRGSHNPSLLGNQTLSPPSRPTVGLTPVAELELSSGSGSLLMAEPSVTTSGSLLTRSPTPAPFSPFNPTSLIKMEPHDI
# In short: as §1
# ELK4 = biological target: T9, ELK4 (Homo sapiens, UniProt P28324-2 1-405); details: protein: recombinant; tags: N-terminal GST; dsDNA, one strand shown
# T9 sequence: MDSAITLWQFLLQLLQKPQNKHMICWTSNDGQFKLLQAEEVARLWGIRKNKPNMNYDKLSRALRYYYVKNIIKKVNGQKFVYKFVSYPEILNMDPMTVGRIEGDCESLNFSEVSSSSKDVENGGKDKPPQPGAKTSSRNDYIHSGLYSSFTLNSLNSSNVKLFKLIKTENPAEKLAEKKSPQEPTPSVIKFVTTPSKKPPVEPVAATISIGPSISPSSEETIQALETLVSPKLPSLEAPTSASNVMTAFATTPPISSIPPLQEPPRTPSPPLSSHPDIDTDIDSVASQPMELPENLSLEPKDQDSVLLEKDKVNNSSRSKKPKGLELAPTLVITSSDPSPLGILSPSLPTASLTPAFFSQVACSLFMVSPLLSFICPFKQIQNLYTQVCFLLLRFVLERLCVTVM
# In short: as §1
# ETV2 = biological target: T10, ETV2 (Homo sapiens, UniProt O00321 1-342); details: protein: recombinant; tags: N-terminal GST; dsDNA, one strand shown
# T10 sequence: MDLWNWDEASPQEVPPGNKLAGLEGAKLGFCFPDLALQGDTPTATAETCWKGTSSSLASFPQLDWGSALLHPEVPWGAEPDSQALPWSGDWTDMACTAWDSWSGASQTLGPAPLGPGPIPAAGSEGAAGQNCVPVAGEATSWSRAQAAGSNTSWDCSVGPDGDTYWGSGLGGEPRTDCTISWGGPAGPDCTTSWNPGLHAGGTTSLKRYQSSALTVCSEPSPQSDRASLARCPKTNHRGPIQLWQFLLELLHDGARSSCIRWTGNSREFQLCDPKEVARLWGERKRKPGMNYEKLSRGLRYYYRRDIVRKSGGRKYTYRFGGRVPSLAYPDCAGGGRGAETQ
# In short: as §1
# ELF3 = biological target: T11, ELF3 (Homo sapiens, UniProt P78545 1-371); details: protein: recombinant; tags: N-terminal GST; dsDNA, one strand shown
# T11 sequence: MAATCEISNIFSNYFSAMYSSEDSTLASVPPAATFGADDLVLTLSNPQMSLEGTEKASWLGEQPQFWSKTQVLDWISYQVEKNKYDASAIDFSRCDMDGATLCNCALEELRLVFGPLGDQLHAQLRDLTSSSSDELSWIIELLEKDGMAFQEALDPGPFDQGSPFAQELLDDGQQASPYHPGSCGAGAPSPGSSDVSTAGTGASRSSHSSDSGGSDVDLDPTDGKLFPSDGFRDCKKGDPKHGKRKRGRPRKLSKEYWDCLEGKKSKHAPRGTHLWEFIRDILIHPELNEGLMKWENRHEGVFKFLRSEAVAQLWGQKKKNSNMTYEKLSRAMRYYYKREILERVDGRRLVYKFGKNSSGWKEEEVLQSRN
# In short: as §1
# ETV1 = ETV1 (Homo sapiens, UniProt P50549 1-477); details: protein: recombinant; tags: N-terminal GST; dsDNA, one strand shown
# ETV1, sequence (P50549 whole entry): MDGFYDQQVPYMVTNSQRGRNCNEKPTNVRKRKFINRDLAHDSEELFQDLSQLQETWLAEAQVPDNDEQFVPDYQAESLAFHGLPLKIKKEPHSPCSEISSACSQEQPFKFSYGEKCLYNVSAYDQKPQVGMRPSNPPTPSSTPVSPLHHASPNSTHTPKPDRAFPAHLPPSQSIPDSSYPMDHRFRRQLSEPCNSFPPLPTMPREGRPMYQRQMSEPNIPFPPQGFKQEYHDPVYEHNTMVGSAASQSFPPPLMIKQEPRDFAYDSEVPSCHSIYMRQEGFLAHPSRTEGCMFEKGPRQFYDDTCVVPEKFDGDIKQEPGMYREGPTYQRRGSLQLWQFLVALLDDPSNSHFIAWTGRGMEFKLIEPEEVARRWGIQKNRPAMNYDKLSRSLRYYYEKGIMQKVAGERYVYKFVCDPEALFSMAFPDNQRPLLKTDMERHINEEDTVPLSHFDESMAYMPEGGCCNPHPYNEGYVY
# In short: as §1
sequence,measurement,setting,value
CCGACA,binding signal,FLI1,"1.2 fold enrichment (6-mer frequency, TF over GST control)"
same,binding signal,ELK1,"1.18 fold enrichment (6-mer frequency, TF over GST control)"
same,binding signal,GABPA,"1.11 fold enrichment (6-mer frequency, TF over GST control)"
same,binding signal,ERG,"1.29 fold enrichment (6-mer frequency, TF over GST control)"
same,binding signal,ELF1,"1.27 fold enrichment (6-mer frequency, TF over GST control)"
same,binding signal,EHF,"1.21 fold enrichment (6-mer frequency, TF over GST control)"
same,binding signal,SPI1,"1.24 fold enrichment (6-mer frequency, TF over GST control)"
same,binding signal,SPIB,"1.25 fold enrichment (6-mer frequency, TF over GST control)"
same,binding signal,ELK3,"1.16 fold enrichment (6-mer frequency, TF over GST control)"
same,binding signal,FEV,"1.31 fold enrichment (6-mer frequency, TF over GST control)"
same,binding signal,ETV5,"1.24 fold enrichment (6-mer frequency, TF over GST control)"
same,binding signal,HSF1,"1.03 fold enrichment (6-mer frequency, TF over GST control)"
same,binding signal,SPIC,"1.34 fold enrichment (6-mer frequency, TF over GST control)"
same,binding signal,ELF4,"1.13 fold enrichment (6-mer frequency, TF over GST control)"
same,binding signal,ELK4,"1.14 fold enrichment (6-mer frequency, TF over GST control)"
same,binding signal,ETV2,"1.32 fold enrichment (6-mer frequency, TF over GST control)"
same,binding signal,ELF3,"1.18 fold enrichment (6-mer frequency, TF over GST control)"
same,binding signal,ETV1,"1.28 fold enrichment (6-mer frequency, TF over GST control)"
